# Laboratory results from PMC7826789 (International Journal of Molecular Sciences, 2021).
# Key:
# Conditions in all cases: Compound Concentration (nM):1000
# [1] = tested on: ABL1(Q252H)-phosphorylated
# [2] = tested on: ABL1(T315I)-nonphosphorylated
# [3] = tested on: ABL1(T315I)-phosphorylated
# [4] = tested on: ABL1(Y253F)-phosphorylated
# [5] = tested on: ABL1-phosphorylated
# [6] = tested on: ABL2
# [7] = tested on: ACVR1B
# [8] = tested on: ACVR1
# [9] = tested on: ACVR2A
# [10] = tested on: ACVR2B
# [11] = tested on: ACVRL1
# [12] = tested on: T1, ADCK3
# T1 construct: gene CABC1
# [13] = tested on: ADCK4
# [14] = tested on: AKT1
# [15] = tested on: AKT2
# [16] = tested on: AKT3
# [17] = tested on: ALK(C1156Y)
# [18] = tested on: ALK(L1196M)
# [19] = tested on: ALK
# [20] = tested on: ABL1-nonphosphorylated
# 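Also: KINOMEscan scanMAX binding as percent activity remaining versus control; lower means stronger binding.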
Structure (SMILES),Percent Control [1],Percent Control [2],Percent Control [3],Percent Control [4],Percent Control [5],Percent Control [6],Percent Control [7],Percent Control [8],Percent Control [9],Percent Control [10],Percent Control [11],Percent Control [12],Percent Control [13],Percent Control [14],Percent Control [15],Percent Control [16],Percent Control [17],Percent Control [18],Percent Control [19],Percent Control [20]
CN(C)c1cc2c(Nc3ccc4c(cnn4Cc4ccccc4)c3)ncnc2cn1 [GW282974X],66%,74%,100%,65%,54%,95%,100%,87%,100%,100%,87%,98%,100%,79%,100%,100%,97%,94%,100%,
COc1ccccc1-c1cc(/C=C2\C(=O)Nc3ncc(Br)cc32)cc(Br)c1O [GW442130X],86%,87%,100%,88%,77%,100%,95%,100%,100%,100%,95%,100%,100%,93%,100%,100%,100%,100%,100%,84%
COc1cc2ncnc(Nc3ccc4c(cnn4Cc4ccccc4)c3)c2cc1OC.Cl [GW282449A],100%,100%,100%,100%,100%,100%,100%,100%,100%,100%,97%,100%,100%,100%,100%,100%,96%,100%,93%,90%
NS(=O)(=O)c1ccc(N/N=C2\C(=O)Nc3ccc(Cl)cc32)cc1 [GW280670X],100%,100%,100%,100%,100%,100%,100%,100%,100%,100%,100%,100%,100%,100%,100%,100%,100%,100%,100%,93%
COc1cc(C)c(N(C)C(=O)CN(C)C)cc1Nc1nc(Nc2cccc(F)c2C(N)=O)c2cc[nH]c2n1 [GSK2219385],95%,65%,100%,100%,87%,100%,100%,96%,100%,100%,100%,80%,100%,98%,85%,100%,4.5%,13%,1.7%,69%
COc1cc(/C=N/Nc2ncnc3[nH]ncc23)ccc1O [GW578748X],1.6%,79%,24%,1.1%,1.2%,68%,100%,83%,50%,40%,67%,100%,100%,100%,100%,100%,82%,75%,98%,3.1%
CC(C)COC(=O)c1ccc2c(c1)/C(=C/Nc1ccc(S(N)(=O)=O)cc1)C(=O)N2 [GW416981X],100%,100%,73%,100%,100%,100%,100%,100%,100%,100%,100%,100%,100%,100%,100%,100%,93%,94%,100%,100%
CN(C)CCNC(=O)Nc1ccc(N(C)c2ccnc(Nc3ccc(CS(C)(=O)=O)cc3)n2)cc1.Cl [GW830900A],58%,78%,86%,65%,71%,75%,100%,79%,79%,88%,100%,100%,79%,100%,100%,100%,70%,85%,71%,59%
CCn1c(-c2nonc2N)nc2c(C#CC(C)(C)O)nc(OCCNC)cc21.Cl [GSK949675],96%,87%,100%,91%,78%,100%,100%,100%,100%,99%,100%,100%,100%,3.7%,3.1%,0.2%,95%,100%,85%,97%
NS(=O)(=O)c1ccc(Nc2ncc(-c3ccccc3)o2)cc1 [GW572399X],100%,100%,89%,100%,87%,88%,100%,100%,100%,100%,100%,100%,100%,100%,100%,100%,96%,96%,87%,81%
